According to PubChem BioAssay (NCI):
The panel holds about 83,000 compounds, 20% with a hit somewhere; the sample as a whole holds those more often.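 Step 1: grow cells in 96-well plates. Step 2: add test compound at a single concentration. Step 3: incubate 48 h. Step 4: record percent growth.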 A number with no mark means an inactive call. Calls of active or inactive are those of the source.

Each compound was assayed on SK-MEL-28 melanoma (assay: NCI-60 one-dose screen, 48 h (100 = growth as untreated, 0 = no growth, -100 = all killed)). Details: 10 µM unless noted.
Experimental: Growth inhibition of the SK-MEL-28 human tumor cell line is measured as a screen for anti-cancer activity. Cells are grown in 96 well plates and exposed to the test compound for 48 hours. Compounds are tested at a single concentration, which is 10^-5 M for most compounds. The reported endpoint is percent growth (GI% or GIPRCNT), where numbers from 0 - 100% represent growth inhibition, and numbers from -100% - 0 represent cell death. For example, a value of 40 represents 60% growth inhibition. A value of 0 means no net growth occurred over the course of the experiment. A value of -40 indicates 40% of cells at the beginning of the experiment died by the end of the experiment. A value of -100 means all cells are dead at the end of the experiment.
NCI-60 Human Tumor Cell Lines Screen was performed using the standard one-dose NCI protocol, which is described in more detail at https://dtp.cancer.gov/discovery_development/nci-60/default.htm.
Compounds with GIPRCNT values below 10 were considered active. Activity score was based on GIPRCNT using the following formula: […]
Score is 0 for GIPRCNT values of 100 or above, 50 for GIPRCNT values of 0, and 100 for GIPRCNT values of -100.
`CCOc1ccc(S(=O)(=O)Nc2ccc3c(c2)N(S(=O)(=O)CC)CCC3)cc1` gave a growth of 103%.
Compound `Nc1ccc(Cl)c([N+](=O)[O-])c1` has a growth of 100%.
`O=C(N=c1n(-c2ccccc2)nc2n1CCN2C1=NCCN1C(=O)c1ccc(Cl)cc1)c1ccc(Cl)cc1` was tested, and the growth was 88.8%.
Compound `O=[N+]([O-])c1cc([N+](=O)[O-])c(C(F)(F)F)cc1NN=C(c1ccc(O)cc1)c1ccc(O)cc1` has a growth of 94.8%.
In the case of `O=C(O)CSCc1nnc2n(Cc3ccccc3)c(=O)c3c4c(sc3n12)CCCC4`, the growth is reported as 131%.
For `O=C1C(Cl)=C(Nc2ccc3cn[nH]c3c2)C(=O)c2ccccc21`, the growth was -97.7% (active).
In the case of `COc1ccc2[nH]c(C(=O)N3CCN(C(=O)OCc4ccc5c(Br)cc(Br)c(O)c5n4)CC3)cc2c1`, the growth is reported as -98.1% (active).
Compound `C=C(CC(=O)OC)C(C)=O` has a growth of 118%.
Work on `Cc1cccc(C[C@H](NC(=O)Nc2ccc(Cl)cc2F)C(=O)N[C@@H]2C(=O)N3C[C@H](O)C[C@H]3C(=O)N3CCN(C)C[C@H]3C(=O)N[C@@H](C)C(=O)N3C[C@H](C)C[C@H]3C(=O)O[C@H]2C)c1` yielded a growth of 42.4%.
For `C=CCCCCCCCCC(=O)OC(C)C`, the growth was 104%.
For `COc1ccc(/C=C(/C2=NCCN2)n2ccc3ccccc32)cc1`, the growth was 104%.
With `OC(c1ccc(Cl)cc1)(c1ccc(Cl)cc1)C(O)(c1ccc(Cl)cc1)c1ccc(Cl)cc1` the growth was 73.7%.
Compound `CCN(CC)CCCOc1ccc2c(c1)O/C(=C\c1cccc(OC)c1)C2=O` has a growth of 101%.
`CCCCNC(=O)NS(=O)(=O)Cc1ccccc1` gave a growth of 108%.
`CCNc1cc2c(cc1Br)-c1ccccc1C2=O` was tested, and the growth was 114%.
Work on `Cc1ccc(NC(=O)N[C@@H](Cc2cc(F)cc(F)c2)C(=O)N[C@@H]2C(=O)N3CCC[C@H]3C(=O)N3CCCC[C@H]3C(=O)N[C@@H](C)C(=O)N3C[C@H](C)C[C@H]3C(=O)O[C@H]2C)cc1` yielded a growth of 39.4%.
Compound `COc1ccc(OC)c(NC=O)c1` has a growth of 115%.
`CCOC(=O)COc1ccc2c(c1)O/C(=C\c1ccc(O)cc1)C2=O` was tested, and the growth was 106%.
With `Cc1ccc(C2=C/C(=C/c3ccc(Br)cc3)C(=O)N2CCc2ccc(S(N)(=O)=O)cc2)cc1` the growth was 104%.
For `Fc1cc2[nH]ncc2c2c3c(c(-c4cn[nH]c4)nc12)CCCC3`, the growth was 2.87% (active).
`O=C(CSc1nc2ccc([N+](=O)[O-])cc2[nH]1)Nc1cccc(Cl)c1` was tested, and the growth was 28.9%.
`O=C(N/N=C\c1cc(Cl)ccc1O)N/N=C/c1cc(Cl)ccc1O` was tested, and the growth was 80.4%.
`COc1ccc(-c2cc(-c3ccc(OC)c(OC)c3)nc(SCCCCCC(=O)NO)n2)cc1` showed a growth of 35.5%.
In the case of `Nc1ccc2c(c1)Cc1cc(NC(=O)C(F)(F)F)ccc1-2`, the growth is reported as 102%.
In the case of `COc1cc(/C=C/C(=O)/C=C/c2ccc(-n3ccnc3C)cc2)ccc1O`, the growth is reported as 84.1%.
In the case of `CCc1ccc(-c2ccc(COc3ccc(CC4SC(=O)NC4=O)cc3)cc2)cc1` (stereo not given), the growth is reported as 85%.
`NC(=O)CC1C=CCC1` (stereo not given) gave a growth of 109%.
In the case of `O=C(CCNCc1ccccc1)c1ccccc1`, the growth is reported as 113%.
`CCCOc1ccc(-c2nc(-c3ccc(N)cc3)cs2)cc1` gave a growth of 132%.
With `CCOC(=O)C(=Cc1ccccc1[N+](=O)[O-])C(=O)OCC` the growth was 33.7%.
With `COc1ccc(N(c2nc(-c3ccc([N+](=O)[O-])cc3)cs2)C(C)C)cc1` the growth was 103%.
Work on `CSc1nc2sc3cc(Cl)c(Cl)cc3n2c(=N)c1C#N` yielded a growth of 108%.
Work on `CCN(CC)CCCCCCNc1cccc2cc(Br)cnc12` yielded a growth of 108%.
For `CCCCCC1CCCCN1C(=O)OCCCC` (stereo not given), the growth was 116%.
`O=C1COCCN1c1ccc(NCc2cn(Cc3ccc(F)cc3)c3ccccc23)cc1` was tested, and the growth was 87.6%.
With `CC(C)C1=NOC(=O)C1=Cc1cn(-c2ccccc2)nc1-c1ccccc1` the growth was 95.1%.
In the case of `CCOC(=O)c1nn(C2CCCCO2)c2ccc(NC(=O)Cn3nnc4ccccc43)cc12` (stereo not given), the growth is reported as 106%.
Work on `COc1ccc(C(C(=O)O)c2ccc(OC)cc2)cc1` yielded a growth of 107%.
Work on `C=C(C)[C@@H]1CC[C@]2(COC(=O)c3ccccc3C(=O)O)CC[C@]3(C)[C@H](CC[C@@H]4[C@@]5(C)CC[C@H](OC(=O)c6ccccc6C(=O)O)C(C)(C)[C@@H]5CC[C@]43C)[C@@H]12` yielded a growth of 31.3% [100 µM].
`CC(C)(C)OC(=O)N1C=C/C(=C\Cn2cc(-c3ccccc3)nn2)CC1` gave a growth of 72.7%.
